Rv3671c inh: Rv3671c serine protease inhibitors, primary screen, biochemical, fluorescence polarization, M. tuberculosis H37Rv. 320,000 compounds, 0.048% hits. P9WHR9. inhibition, % at 5.96 µM; in the data active = inhibition above about 38%;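 also: extracellular domain of Rv3671c used as enzyme; 0% = enzyme with DMSO and 100% = no enzyme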
Target sequence (P9WHR9 whole entry, looked up, the tested form may be a part): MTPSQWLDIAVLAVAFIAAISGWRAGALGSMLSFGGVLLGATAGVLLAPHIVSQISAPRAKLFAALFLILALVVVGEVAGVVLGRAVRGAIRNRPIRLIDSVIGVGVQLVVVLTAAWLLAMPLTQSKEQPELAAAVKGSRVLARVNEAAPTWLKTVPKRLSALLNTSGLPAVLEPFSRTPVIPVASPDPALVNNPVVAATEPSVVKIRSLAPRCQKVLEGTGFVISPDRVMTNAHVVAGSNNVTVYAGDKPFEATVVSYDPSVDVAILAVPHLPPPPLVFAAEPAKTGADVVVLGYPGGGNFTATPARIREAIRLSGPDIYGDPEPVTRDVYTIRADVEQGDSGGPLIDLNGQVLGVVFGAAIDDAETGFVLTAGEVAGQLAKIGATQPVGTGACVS
PfHsp40 rescue: rescue of yeast from PfHsp40 toxicity, primary screen, S. cerevisiae, ATP luminescence; S. cerevisiae expressing PfHsp40, growth rescue; growth rescue, % at 12.5 µM; 340,000 compounds, 0.68% hits; AID 504582, 2011; in the data active = growth rescue above about 28%, passing the limit was not always enough;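 also: yeast W303a lacking pdr1 and pdr3 grown in galactose medium; growth measured after three days at 30 °C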
Yp Topo-I inh: Yersinia pestis topoisomerase I inhibitors, primary screen, biochemical, cleavage product accumulation, plate reader, single point; Y. pestis Topo-I cleavage product accumulation; activity, % at 10 µM; 360,000 compounds, 0.064% hits; DNA topoisomerase I (Yersinia pestis CO92); in the data active = activity above about 50%, passing the limit was not always enough
FadD28 FP inh: inhibitors of FadD28 bisubstrate probe binding, primary screen, biochemical, fluorescence polarization, single point; 360,000 compounds, 0.22% hits; inhibition, % at 12.5 µM; AID 588549, 2011; in the data active = inhibition above about 8.5%, passing the limit was not always enough
Mtb bLac sens: beta-lactam sensitization of Mtb H37Rv, H37Rv | 330,000 compounds, 0.27% hits | AID 434955, 2010 | M. tuberculosis H37Rv growth with meropenem, percent inhibition | inhibition, % at 25 µM; call rule not given here;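 also: growth measured after seven days incubation then overnight dye step; 0% = bacteria only wells and 100% = bacteria with antibiotic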
Mtb UGM inh: M. tuberculosis UGM enzyme inhibitors, primary screen, biochemical, fluorescence polarization, single point. UDP-galactopyranose mutase (Mycobacterium tuberculosis (strain ATCC 25618 / H37Rv)), …. purified UGM, fluorescence polarization probe displacement. inhibition, % at 10 µM. 320,000 compounds, 0.06% hits. AID 504406, 2011; in the data active = inhibition above about 10%, passing the limit was not always enough
Numbers without * were called inactive; ? = inconclusive; . = no result shown. Shown are actives, neighbours in structure and some others; about 0.98% of the full set was active somewhere.

SMILES	Rv3671c inh	PfHsp40 rescue	Yp Topo-I inh	FadD28 FP inh	Mtb bLac sens	Mtb UGM inh
COC(=O)c1sccc1S(=O)(=O)Nc1ccc(C(O)(C(F)(F)F)C(F)(F)F)cc1	.	.	-7	-25	.	.
Nc1cc2c(cc1Br)-c1ccccc1C2=NO	.	47*	6	-1	.	.
O=C(NNC(=O)c1cc(Cl)ccc1O)c1cccc(S(=O)(=O)N2CCOCC2)c1	16	475*	-4	-3	-1	0
CCc1cccc(NC(=O)COC(=O)/C=C/c2cccs2)c1	-8	0	17	20*	43	6
C[C@H](O)[C@H]1CC[C@H]2[C@@H]3CCC4=CC(=O)CC[C@]4(C)[C@H]3CC[C@]12C	1	158*	20	0	-5	-1
O=C(O)c1cc(N2N=C(C(F)(F)F)/C(=C/C=C/c3ccco3)C2=O)ccc1Cl	.	112*	-42	77*	.	.
O=C(Cn1c(=O)[nH]c2ccsc2c1=O)NC1CCCCC1	0	0	-1	0	-10	-1
O=C(Cc1cccc(NC(=O)C2CCCN(C(=O)CCc3ccccc3)C2)c1)Nc1cccc(C(=O)N2CCCCC2)c1 (configuration not stated)	.	0	34	0	.	.
Cc1ccc(C(=O)Nc2nc(C(N)Cc3ccc(C(F)(F)F)cc3)cs2)cc1 (configuration not stated)	.	.	-20	-2	.	.
CCn1c(SCC(=O)Nc2ccccc2)nc2c(c1=O)SCC2	.	.	2	-1	.	.
O=C(NNC(=O)c1cccc2ccccc12)c1ccccc1O	-1	29*	5	1	8	0
CC(C)C1Nc2ccc(C(=O)O)cc2C2C=CCC21 (configuration not stated)	2	-1	-17	9.3*	-6	2
Cc1ccc(S(=O)(=O)N2[C@@H](c3ccc(Cl)cc3)C(C(=O)O)=CC[C@H]2c2ccc(Cl)c(Cl)c2)cc1	-40	304*	4	-22	-5	-3
Brc1ccc(OCc2ccccc2)c(CNCc2ccncc2)c1	-7	122*	47	-1	15	-2
Cc1ccc(C(=O)Nc2nnc(COCCO)s2)cc1	.	.	3	0	.	.
Cn1nc([N+](=O)[O-])c(C(C#N)c2nc3ccccc3n2C)c(Cl)c1=O (configuration not stated)	18	-2	-6	12*	2	0
CCN(CC)S(=O)(=O)c1cc(C(=O)OCC(=O)Nc2c(F)cccc2F)ccc1F	-4	1	3	-5	2	-2
COC(=O)c1ccccc1NC1=C/C(=N\S(=O)(=O)c2cccs2)c2ccccc2C1=O	-88	4	-3	-10	96	4
COc1ccc(NC(=O)COC(=O)CN2C(=O)C3CCCCC3C2=O)cc1 (configuration not stated)	.	.	-2	-2	.	.
CC(C)(C)c1ccc(C(=O)CC(Sc2ccc(Cl)cc2)C(=O)O)cc1 (configuration not stated)	0	75*	20	0	38	1
CC(=O)Nc1ccc(CN(C)c2c(C)nc3ccc(C(=O)NCCCN4CCCC4=O)cn23)cc1	.	.	0	-1	.	.
OCc1ccccc1-c1nc(NCC2CC2)nc2ccsc12	.	.	7	-1	.	.
CCN(CC)S(=O)(=O)c1cccc(C(=O)N/N=C/c2ccc(O)c(O)c2O)c1	13	202*	-12	3	7	0
CCN(CC)c1ccc(/C=N/NC(=O)c2cccc(S(=O)(=O)Nc3ccccc3OC)c2)cc1	3	0	15	2	-3	1
Clc1ccc(CN2CCC(Cc3ccccc3)CC2)cc1	2	2	3	-3	-4	-2
SMILES	Rv3671c inh	PfHsp40 rescue	Yp Topo-I inh	FadD28 FP inh	Mtb bLac sens	Mtb UGM inh
CCC(c1ccc(O)cc1)C(CC)c1ccc(O)cc1 (configuration not stated)	-11	85*	-10	-8	-9	2
CN(Cc1cnn(-c2ccccc2)c1)C(=O)c1cccc(S(=O)(=O)Nc2ccccc2F)c1	.	.	19	-1	.	.
Cc1nc(S/C(=C\c2ccc(OCc3ccccc3Cl)cc2)C(=O)O)n[nH]1	-3	-1	-1	-1	.	-1
CCCCCOc1ccc(CSc2n[nH]c(C)n2)cc1	0	271*	5	-1	7	0
O=C(Nc1nnc(SCc2ccc(F)cc2)s1)c1cccnc1Cl	2	-1	7	0	26	-1
Cn1cc(C(=O)c2cccc(Cl)c2)cc1C#N	0	-1	12	-2	3	-1
COc1c(OC(C)=O)c(=O)n2c3ccccc3c3ccnc1c32	9	27*	-2	-4	-7	2
C/C=C1\NC(=O)[C@H](CC(N)=O)N(C)C(=O)C([C@@H](C)O)NC(=O)C(CCCc2ccc(OC)cc2)NC(=O)[C@H](C(C)C)NC(=O)/C(=C\C)NC(=O)[C@H](O)[C@@H](C[C@@H](O)CCCCCCC)NC(=O)[C@H](C)NC(=O)CN(C)C(=O)[C@H](CCC(N)=O)NC1=O (some centres not stated)	.	9	31	11*	.	.
COc1cc(C(NC(C)=O)NC(C)=O)ccc1OCc1ccccc1	3	-2	-4	-5	4	-6
COc1ccc(C)cc1NC(=O)Cn1c(=O)oc2ccccc21	-4	0	6	?	8	-3
Nc1ncnc2c1ncn2[C@@H]1O[C@H](CNC(=O)[C@@H](N)C2CCCCC2)[C@@H](O)[C@H]1O	.	73*	-3	-1	.	.
COC(=O)c1ccc(NC(C(=O)OC)C(C)C)c([N+](=O)[O-])c1 (configuration not stated)	-10	50*	-2	-1	-2	-3
O=C(COC(=O)c1ccc([N+](=O)[O-])o1)NCc1ccc2c(c1)OCO2	-25	168*	5	-3	70	3
O=C(CSc1ncccn1)N1CCCc2ccccc21	9	1	5	0	0	0
CCC(=O)N1CCN(c2ccc(Cl)cc2NC(=O)c2ccc([N+](=O)[O-])o2)CC1	-4	46*	21	1	98	3
CC(=O)NS(=O)(=O)c1ccc(N=c2ssc3c2-c2ccc(C)cc2NC3(C)C)cc1	0	-1	3	14*	31	-2
CCOC(=O)Cn1c(S(=O)(=O)Cc2ccc(F)cc2)nc(-c2ccccc2)c1-c1ccccc1	-3	1	52*	0	-17	-1
COc1ccc(N(C(=O)c2ccco2)S(=O)(=O)c2cccs2)cc1	-2	1	5	-2	8	-1
